The values below come from the antibiotic and cytotoxicity screens of Wong et al. (2023).

Screen size: about 39,000 compounds; about 3,300 (8.5%) were called active. The list comes from a sample in which actives are over-represented; it also holds similar structures and randomly drawn compounds.

This test concerns HepG2. In words: cytotoxicity call (relative viability < 0.9). The following applies: 10 µM.
Turning to `Nc1nnc(C(F)(F)F)[nH]1`, the cytotoxicity call was “inactive”.

`CO[C@H](CN(C)S(=O)(=O)c1ccc(F)cc1)[C@@H](C)CN([C@H](C)CO)S(=O)(=O)c1cccc(Cl)c1`: the cytotoxicity call was “inactive”.

Regarding `COc1cc(C(C)=O)ccc1O`, the cytotoxicity call was “inactive”.

On to `C[C@@H]1CN([C@H](C)CO)C(=O)c2cc(NS(=O)(=O)c3cn(C)cn3)ccc2O[C@@H](C)CCCCO[C@H]1CN(C)S(=O)(=O)c1ccc(F)cc1`, for which the cytotoxicity call is “inactive”.

Turning to `COc1ccc(S(=O)(=O)Nc2ccc3c(c2)C(=O)N([C@@H](C)CO)C[C@H](C)[C@@H](CN(C)C(=O)Nc2ccc4c(c2)OCO4)OCCCC[C@@H](C)O3)cc1`, the cytotoxicity call was “inactive”.

As to `C[C@H]1CC=CC[C@H](c2ccc3c(c2)OCO3)NC(=O)[C@@H](Cc2ccccc2)N(C)C(=O)c2ccccc2O1`, the cytotoxicity call is “inactive”.

`O=C(C[C@H]1C=C[C@H](NC(=O)c2ccc(F)cc2)[C@H](CO)O1)NCc1ccncn1`: the cytotoxicity call is “inactive”.

Regarding `Cn1c(=O)c2c(ncn2CC(=O)Nc2nc3ccccc3[nH]2)n(C)c1=O`, the cytotoxicity call is “inactive”.

Regarding `C[C@H]1CCCCO[C@H](CN(C)S(=O)(=O)c2cccs2)[C@@H](C)CN([C@@H](C)CO)C(=O)c2cc(NS(C)(=O)=O)ccc2O1`, the cytotoxicity call is “inactive”.

With `COC(=O)N[C@H](C(=O)N1CC2(CC2)C[C@H]1c1nc(-c2ccc3c(c2)C(F)(F)c2cc(-c4ccc5nc([C@@H]6[C@H]7CC[C@H](C7)N6C(=O)[C@@H](NC(=O)OC)C(C)C)[nH]c5c4)ccc2-3)c[nH]1)C(C)C`, the cytotoxicity call was “inactive”.

For `C[C@H](CO)N1C[C@H](C)[C@H](CN(C)Cc2ccc(C(=O)O)cc2)Oc2ccc(NS(=O)(=O)c3cn(C)cn3)cc2CC1=O`, the cytotoxicity call is “inactive”.

In the case of `F[C@H]1CCNC1`, the cytotoxicity call was “inactive”.

Consider `C[C@@H]1CCCCO[C@H](CN(C)Cc2ccc(C(F)(F)F)cc2)[C@@H](C)CN([C@H](C)CO)C(=O)c2cc(NC(=O)Nc3ccc(C(F)(F)F)cc3)ccc2O1`, for which the cytotoxicity call is “active”.

As to `C[C@@H]1CN([C@H](C)CO)C(=O)c2c(c3ccccc3n2C)-c2ccccc2CO[C@H]1CN(C)Cc1ccc2c(c1)OCCN2C`, the cytotoxicity call is “inactive”.

Take `C[C@@H]1CCCCO[C@H](CN(C)C(=O)Nc2ccc(F)cc2)[C@@H](C)CN([C@@H](C)CO)C(=O)c2cc(NS(=O)(=O)c3ccc(Cl)cc3)ccc2O1`: the cytotoxicity call was “active”.

Turning to `C#CCN(C)CCCOc1ccc(Cl)cc1Cl.Cl`, the cytotoxicity call is “inactive”.

Take `CN1CCN(C(=O)C[C@H]2CC[C@@H]3[C@H](COC[C@@H](O)CN3Cc3ccc(Oc4ccccc4)cc3)O2)CC1`: the cytotoxicity call was “active”.

For `Cc1cc(=O)n2ncnc2n1CC(=O)NN`, the cytotoxicity call was “inactive”.

`C[C@@H]1CN([C@H](C)CO)C(=O)c2cc(NC(=O)c3ccncc3)ccc2O[C@@H](C)CCCCO[C@H]1CN(C)S(=O)(=O)c1ccc(Cl)cc1`: the cytotoxicity call is “active”.

Consider `COCC(=O)Nc1ccc2c(c1)C(=O)N(C)[C@@H]1CC[C@@H](CC(=O)NCc3ccc(OC)cc3)O[C@H]1CO2`, for which the cytotoxicity call was “inactive”.

Take `COC(=O)CNC(=O)c1ccc(S(=O)(=O)N2CCOCC2)cc1`: the cytotoxicity call was “inactive”.

Turning to `C=C1c2cccc(O)c2C(=O)[C@@H]2C(=O)[C@]3(O)C(=O)[C@@H](C(N)=O)C(=O)[C@@H](N(C)C)[C@@H]3[C@@H](O)[C@H]12`, the cytotoxicity call was “inactive”.

Consider `O=[N+]([O-])c1cncn1CCN1CCOCC1`, for which the cytotoxicity call was “inactive”.

In the case of `CC(C)NC(=O)N(C)C[C@H]1OCCCC[C@H](C)Oc2ccc(NC(=O)Nc3cccc4ccccc34)cc2C(=O)N([C@H](C)CO)C[C@@H]1C`, the cytotoxicity call was “inactive”.

`COc1ccc(CN(C)C[C@@H]2OCCCC[C@H](C)Oc3ccc(NC(=O)Nc4ccc5c(c4)OCO5)cc3C(=O)N([C@@H](C)CO)C[C@@H]2C)cc1`: the cytotoxicity call is “inactive”.

`COC(=O)C=Cc1cc(OC)c(OC)c(OC)c1`: the cytotoxicity call was “inactive”.

Consider `COc1ccc(S(=O)(=O)Nc2ccc3c(c2)C(=O)N([C@H](C)CO)C[C@@H](C)[C@H](CN(C)C(=O)Nc2ccc(F)cc2)OCCCC[C@H](C)O3)cc1`, for which the cytotoxicity call is “inactive”.

In the case of `C[C@H](CO)N1C[C@H](C)[C@@H](CN(C)Cc2cccc3c2OCCCO3)OCc2cn(nn2)CCCC1=O`, the cytotoxicity call was “inactive”.

`CCN1CCN(Cc2ccc(C(=O)Nc3ccc(C)c(Oc4ccc5c(c4)CC(=O)N5)c3)cc2C(F)(F)F)CC1`: the cytotoxicity call is “active”.

For `O=C1c2ccccc2[C@@]2(Cc3ccccc3N(C3CC3)C2=O)[C@H](c2ccc(CO)cc2)N1Cc1ccccc1`, the cytotoxicity call is “active”.

With `CO[C@H](CN(C)C(=O)Nc1ccc(C(F)(F)F)cc1)[C@H](C)CN(Cc1ccccc1Cl)[C@@H](C)CO`, the cytotoxicity call was “inactive”.

Take `COc1ccc(C(=O)O)c(O)c1OC`: the cytotoxicity call was “inactive”.

Take `Cc1ccccc1OCC(O)CO` (stereo not given): the cytotoxicity call was “active”.

For the compound `C[C@H]1CN([C@@H](C)CO)C(=O)Cc2cc(NC(=O)C3CCCCC3)ccc2O[C@@H]1CN(C)C(=O)Nc1cccc2ccccc12`, the cytotoxicity call was “inactive”.

As for `C[C@@H]1CCCCO[C@@H](CN(C)Cc2ccc(Cl)c(Cl)c2)[C@H](C)CN([C@H](C)CO)C(=O)c2cc(NC(=O)NC3CCCCC3)ccc2O1`, the cytotoxicity call is “inactive”.

`COc1ccc(NC(=O)Nc2ccc3c(c2)C(=O)N([C@H](C)CO)C[C@@H](C)[C@H](CN(C)Cc2ccc(Cl)c(Cl)c2)OCCCC[C@@H](C)O3)cc1`: the cytotoxicity call was “active”.

For the compound `C[C@H](CO)N1C[C@H](C)[C@@H](CN(C)C(=O)NC2CCCCC2)Oc2c(NS(=O)(=O)c3cn(C)cn3)cccc2C1=O`, the cytotoxicity call was “inactive”.

Consider `C[C@H]1CCCCO[C@@H](CN(C)C(=O)Cc2ccccc2)[C@@H](C)CN([C@@H](C)CO)C(=O)c2cc(NS(=O)(=O)c3ccc(F)cc3)ccc2O1`, for which the cytotoxicity call was “active”.

For the compound `C[C@H](CO)N1C[C@H](C)[C@@H](CN(C)S(=O)(=O)c2ccc(Cl)cc2)OCCCC[C@H](C)Oc2ccc(NC(=O)Nc3ccc4c(c3)OCO4)cc2C1=O`, the cytotoxicity call is “inactive”.

Take `C[C@H](O)C#Cc1ccc2c(c1)O[C@H](CN(C)C(=O)c1ccncc1)[C@@H](C)CN([C@H](C)CO)S2(=O)=O`: the cytotoxicity call is “inactive”.

Turning to `COc1ccccc1C#Cc1ccc2c(c1)O[C@H](CN(C)Cc1cccnc1)[C@@H](C)CN([C@@H](C)CO)S2(=O)=O`, the cytotoxicity call is “inactive”.

In the case of `COc1ccccc1NC(=O)N(C)C[C@@H]1Oc2cc(Br)ccc2S(=O)(=O)N([C@@H](C)CO)C[C@@H]1C`, the cytotoxicity call is “inactive”.

For the compound `COc1ccc2c3c([nH]c2c1)[C@H](CO)N(C[C@]13CCN(CC1)C(=O)Nc1ccccc1)C(=O)Nc1ccc(cc1)F`, the cytotoxicity call is “active”.

In the case of `COc1ccc(NC(=O)Nc2ccc3c(c2)C(=O)N([C@@H](C)CO)C[C@@H](C)[C@@H](CN(C)S(=O)(=O)c2ccc(Cl)cc2)OCCCC[C@@H](C)O3)cc1`, the cytotoxicity call is “inactive”.

On to `C[C@@H]1CN([C@@H](C)CO)C(=O)c2cc(NC(=O)NC3CCCCC3)ccc2O[C@@H]1CN(C)S(C)(=O)=O`, for which the cytotoxicity call is “inactive”.

For the compound `CCc1ccc(/C=C2\SC(=O)N(CCCCCCNC(=O)c3ccccc3Nc3ccc([N+](=O)[O-])c4nonc34)C2=O)cc1`, the cytotoxicity call was “active”.

As for `COc1ccc(C[C@H](N)C(=O)N[C@H]2[C@@H](O)[C@H](n3cnc4c(N(C)C)ncnc43)O[C@@H]2CO)cc1`, the cytotoxicity call is “active”.

Regarding `CC(C)(C)NCC(O)COc1nsnc1N1CCOCC1.O=C(O)C=CC(=O)O` (stereo not given), the cytotoxicity call is “inactive”.

In the case of `O=C(O)c1cccnc1`, the cytotoxicity call is “inactive”.

With `CC(=O)O[C@H]1CC[C@]2(C)[C@H]3CC[C@]4(C)C(=CC(=O)O[C@H]4c4ccoc4)[C@]3(C)[C@H](OC(C)=O)C[C@H]2C1(C)C`, the cytotoxicity call is “inactive”.

Take `COc1ccc(-c2cc(=O)c3c(O)cc(OC)c(OC)c3o2)c(OC)c1`: the cytotoxicity call is “inactive”.

Regarding `C[C@@H]1CN([C@@H](C)CO)C(=O)Cc2cc(NC(=O)CCC(F)(F)F)ccc2O[C@H]1CN(C)Cc1ccc(C(=O)Nc2ccccc2N)cc1`, the cytotoxicity call is “inactive”.

Consider `O=C(/C=C/c1ccc(O)c(O)c1)O[C@@H]1C[C@](O)(C(=O)O)C[C@@H](OC(=O)/C=C/c2ccc(O)c(O)c2)[C@H]1O`, for which the cytotoxicity call was “inactive”.

Turning to `Cc1ccc(O)c(C(C)(C)C)c1`, the cytotoxicity call is “inactive”.

In the case of `Cc1noc(C)c1S(=O)(=O)Nc1ccc2c(c1)CC(=O)N([C@@H](C)CO)C[C@H](C)[C@@H](CN(C)S(=O)(=O)c1ccc(Cl)cc1)O2`, the cytotoxicity call is “inactive”.

Turning to `CN(C)CC(=O)N[C@@H]1CC[C@H](CCNS(=O)(=O)c2ccccc2)O[C@H]1CO`, the cytotoxicity call was “inactive”.

Take `Cc1ccc(OCCn2c(CC(C)(C)C)nc3ccccc32)cc1`: the cytotoxicity call was “inactive”.

As to `C[C@@H]1CCCCO[C@H](CN(C)Cc2ccccc2)[C@H](C)CN([C@@H](C)CO)C(=O)c2cc(NC(=O)C3CCCCC3)ccc2O1`, the cytotoxicity call was “inactive”.

Take `C[C@H](CO)N1C[C@H](C)[C@@H](CN(C)C(=O)Nc2ccccc2)OCCCC[C@H](C)Oc2ccc(NS(=O)(=O)c3ccc(F)cc3)cc2C1=O`: the cytotoxicity call is “inactive”.

Consider `C[C@H](CO)N1C[C@H](C)[C@H](CN(C)Cc2ccc(Oc3ccccc3)cc2)Oc2ccc(NC(=O)CCCN(C)C)cc2C1=O`, for which the cytotoxicity call was “active”.

Turning to `C[C@@H]1CCCCO[C@@H](CN(C)C(=O)Nc2ccc(C(F)(F)F)cc2)[C@@H](C)CN([C@H](C)CO)C(=O)c2cc(N(C)C)ccc2O1`, the cytotoxicity call is “inactive”.

`C[C@H]1CN([C@@H](C)CO)C(=O)Cc2cc(NC(=O)Nc3cccc4ccccc34)ccc2O[C@H]1CN(C)Cc1ccc(C(F)(F)F)cc1`: the cytotoxicity call is “active”.

Consider `Cc1ccc(S(=O)(=O)N(C)C[C@@H]2OCCCC[C@H](C)Oc3ccc(NS(=O)(=O)c4ccc(F)cc4)cc3C(=O)N([C@H](C)CO)C[C@@H]2C)cc1`, for which the cytotoxicity call was “active”.

Regarding `Cc1ccc(S(=O)(=O)Nc2cccc3c2O[C@@H](CN(C)C(=O)Nc2cccc4ccccc24)[C@@H](C)CN([C@@H](C)CO)C3=O)cc1`, the cytotoxicity call is “inactive”.

For the compound `C[C@@H]1CN([C@H](C)CO)C(=O)c2cc(-c3cccnc3)cnc2O[C@@H]1CN(C)C(=O)Nc1ccc2c(c1)OCO2`, the cytotoxicity call was “inactive”.
